According to PubChem BioAssay AID2551 (National Center for Advancing Translational Sciences (NCATS), 2010):
Screen size: about 310,000 compounds; about 17,000 (5.5%) were called active. About 11% were inconclusive and are not listed. Calls follow the shape of the dose curve; as a rule, active = well fitted inhibition curve with a large enough effect; inconclusive = small, poorly fitted or top-dose-only effect, or effect the other way; inactive = no such curve, though single readings can be large or run the other way. The list comes from a sample in which actives are over-represented; it also holds similar structures and randomly drawn compounds. Entries that show only a call come without a potency.

target: Nuclear receptor ROR-gamma (Mus musculus) (UniProt P51450); assay: qHTS for inhibitors of ROR gamma transcriptional activity; settings: Drosophila S2 Gal4-RORgamma UAS-luciferase reporter, 20 h; series mostly up to 53.6 µM; also: nearly all actives have a fitted effect of over 60% in size
Excerpt: NIH Molecular Libraries Probe Production Network [MLPCN] NIH Chemical Genomics Center [NCGC] MLPCN Grant: R03 DA026211-01 Assay Provider: Dan Littman, New York University Assay Overview: The retinoic acid-related orphan receptor (ROR) gamma is a transcription factor that has a central role in the differentiation of Th17 cells, a subset of T helper cells that secrete the inflammatory cytokines IL-17, IL-17F, and IL-22. Th17 cells have been implicated in graft versus host disease, autoimmune disease and asthma. ROR gamma is induced in naive T helper cells in the presence of TGF-beta combined with IL-6, IL-21, or IL-23, and thereafter directs the expression of the Th17 lineage cytokines. To study the mechanism of action of ROR gamma, an insect cell-based assay was screened. This Drosophila Schneider cell line was stably transfected with two vectors: a gene expressing a fusion of the Gal4 DNA binding domain and ROR gamma transactivation domain under the control of the metallothionine promoter and a Photinus luciferase reporter regulated by the Gal4 binding site enhancer, UAS. […] Small molecule inhibitors of ROR gamma activity are detected by a decrease in luciferase reporter activity.
Assay Protocol Summary: For screening, 600 cells in 4 uL/well were dispensed into white solid 1536-well plates (Grenier) using a solenoid-based dispenser. Following transfer of 23 nL compound or DMSO vehicle by a pin tool, the plates were incubated 1 hr at ambient temperature, and 1 uL/well copper sulfate (700 uM final concentration) was added. The plates were centrifuged 15 s at 1000 RPM and incubated 20 hr at ambient temperature. After addition of 1.5 uL Photinus luciferase detection reagent, the plates were incubated 10 min at ambient temperature and then read by an ViewLux (Perkin Elmer) to detect luminescence. Keywords: NIH Roadmap, MLPCN, MLI, MLSMR, qHTS, NCGC, qHTS, nuclear hormone receptor, retinoic acid-related orphan receptor, ROR gamma
Potency is read from the fitted curve at half-maximal effect.

Sequence of Nuclear receptor ROR-gamma (Mus musculus) (P51450 whole entry, looked up, the tested form may be a part): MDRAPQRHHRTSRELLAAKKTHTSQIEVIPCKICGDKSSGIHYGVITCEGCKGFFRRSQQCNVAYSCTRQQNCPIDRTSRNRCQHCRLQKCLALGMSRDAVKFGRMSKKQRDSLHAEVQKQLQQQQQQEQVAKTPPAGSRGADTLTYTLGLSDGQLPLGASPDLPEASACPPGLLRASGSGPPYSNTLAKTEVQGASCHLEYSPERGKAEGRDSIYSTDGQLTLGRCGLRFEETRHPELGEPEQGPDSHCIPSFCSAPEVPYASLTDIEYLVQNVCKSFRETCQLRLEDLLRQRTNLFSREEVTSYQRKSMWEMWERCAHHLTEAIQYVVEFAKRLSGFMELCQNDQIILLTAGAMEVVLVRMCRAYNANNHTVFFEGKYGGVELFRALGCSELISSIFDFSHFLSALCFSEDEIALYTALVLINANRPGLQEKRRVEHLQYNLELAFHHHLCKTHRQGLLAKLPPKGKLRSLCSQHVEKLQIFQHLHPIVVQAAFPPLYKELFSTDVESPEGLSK

| SMILES | Potency |
| --- | --- |
| COc1ccc(NC(=O)Cn2ncn3c(cc4ccccc43)c2=O)c(OC)c1OC | inactive |
| C[C@H](NC(=O)[C@@H]1Cc2ccccc2CN1C(=O)OC(C)(C)C)C(=O)NC1CCCC1 | inactive |
| COc1ccccc1CNC(=O)c1ccc(SC)cc1OC | inactive |
| COc1ccc(NC(=O)CC2C(=O)NC3CCCCC3N2C(=O)c2ccc(F)cc2)cc1 (stereo unspecified) | inactive |
| COc1ccccc1NC(=S)N1CCC(NC(=O)C23CC4CC(CC(C4)C2)C3)CC1 | inactive |
| Cc1ccc(CCNC(=O)c2ccc3nc4ccccc4c(=O)n3c2)cc1 | inactive |
| CC(=C/c1ccccc1)/C=N/NC(=O)c1cc(C)oc1C | 7.08 µM (active) |
| Cc1nn(Cc2ccccc2)c(Cl)c1C(=O)OC1CCOC1=O (stereo unspecified) | inactive |
| CC(C)/C=N/NC(=O)c1cc(Br)ccc1O | 10 µM (active) |
| Cc1cc(C)c2c(n1)nn1c(-n3ccnc3)cc(C)nc21 | 10 µM (active) |
| O=C(Nc1ccc(NC(=O)c2ccco2)c(Cl)c1)c1cccc([N+](=O)[O-])c1 | inactive |
| S=C(NCc1cccnc1)Nc1ccc(Cl)cc1Cl | inactive |
| Cc1ccc(NC(=O)C2CCN(S(=O)(=O)c3ccc4c(c3)NC(=O)CO4)CC2)cc1C | inactive |
| CSC(=S)N/N=C/c1c[nH]c2ccccc12 | 0.398 µM (active) |
| S=c1[nH]nc(-c2ccncc2)n1/N=C/c1ccccc1Cl | inactive |
| CCCOc1cccc(C(=O)NCCCNC(=O)c2cccnc2)c1 | inactive |

| SMILES | Potency |
| --- | --- |
| COC(=O)c1ccccc1NC(=O)CSc1n[nH]c(-c2ccncc2)n1 | inactive |
| CCc1nc(N2CCN(C(C)=O)CC2)c2c3c(sc2n1)CCCC3 | inactive |
| COc1cc2c(cc1OC)/C(=C/C(=O)c1ccc(NC(C)=O)cc1)NCC2 | inactive |
| COc1cccc(C(=O)Nc2ccc(N3CCCC3)cc2)c1 | inactive |
| COc1cccc(-n2c(=S)[nH]c3c(oc4ccccc43)c2=O)c1 | 7.08 µM (active) |
| O=C(CCNS(=O)(=O)c1cccs1)N1CCN(c2ccc(F)cc2)CC1 | inactive |
| O=C(CCN1C(=O)[C@@H]2Cc3ccccc3CN2C1=O)NCCc1ccccc1 | inactive |
| COc1ccc2oc(C(=O)NCC(Cc3ccccc3)N(C)C)c(C)c2c1 (stereo unspecified) | inactive |
| Cc1ccc(CNC(=O)Cn2cnc(S(=O)(=O)N3CCCCC3)c2)o1 | inactive |
| COc1ccccc1NC(=O)Nc1nnc(Cc2ccc(F)cc2)s1 | inactive |
| COc1cccc2c(N/N=C/c3ccco3)cc(C)nc12 | inactive |
| O=C1/C(=C/c2ccc3c(c2)OCO3)Oc2cc(OCC(=O)N3CC(O)C[C@H]3C(=O)O)ccc21 (stereo partly specified) | inactive |
| Cc1onc(-c2ccccc2)c1C(=O)Nc1ccccc1C#N | inactive |
| Cc1ccc(Nc2nc(-c3sc(NC(=O)c4ccccc4)nc3C)cs2)cc1 | inactive |
| Cc1ccc(NC(=O)CN(C)C(=O)COC(=O)C(C)(C)Oc2ccc(Cl)cc2)cc1 | inactive |
